The panel holds about 79,000 compounds, 15% with a hit somewhere; the sample as a whole holds those more often. Activity calls are given as the source filed them. No stated cut-off is given here; in the data, active means growth inhibition above about 70%; inactive means the rest.
Assays:
[1] = NCI Yeast Anticancer Drug Screen. Data for the rad50 strain (AID 155);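 further: 0% = growth of vehicle-only cultures of the same strain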; conditions: S. cerevisiae rad50 strain growth inhibition; at 50.0 µM; hits give high values
How it was run: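 Readout: growth inhibition relative to vehicle-treated cultures. Compound exposure was carried out in a genetically defined yeast strain deficient in DNA damage repair.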

[2] = NCI Yeast Anticancer Drug Screen. Data for the mec2-1 strain (AID 157); conditions: S. cerevisiae mec2-1 strain, at 50.0 µM, hits give high values
How it was run: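 Compounds were applied to mec2-1 yeast cells. Their growth was then compared with that of vehicle-treated cultures to give growth inhibition.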

[3] = NCI Yeast Anticancer Drug Screen. Data for the sgs1 mgt1 strain (AID 161);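 further: 0% = growth of cultures given vehicle only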; conditions: S. cerevisiae sgs1 mgt1 strain, at 50.0 µM, hits give high values
How it was run: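 Compounds are added to genetically altered yeast, and growth is compared with cultures given vehicle alone to give percent inhibition.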

[4] = NCI Yeast Anticancer Drug Screen. Data for the cln2 rad14 strain (AID 165);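 further: 0% = growth equal to vehicle treated cultures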; conditions: S. cerevisiae cln2 rad14 strain, at 50.0 µM, hits give high values
How it was run: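 Strain: cln2 rad14 yeast, altered in cell cycle control and DNA damage repair. Read-out: growth inhibition vs vehicle.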

[5] = NCI Yeast Anticancer Drug Screen. Data for the bub3 strain (AID 167); conditions: S. cerevisiae bub3 mutant strain, at 50.0 µM, hits give high values
How it was run: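 Readout: yeast growth inhibition, expressed relative to vehicle-only wells. The test organism is a mutant strain from a panel with lesions in DNA repair or checkpoint genes.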

[6] = NCI Yeast Anticancer Drug Screen. Data for the mlh1 rad18 strain (AID 175); conditions: S. cerevisiae mlh1 rad18 strain growth inhibition; at 50.0 µM; hits give high values
How it was run: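 A repair-deficient yeast strain is exposed to test compound, and growth is scored relative to vehicle-treated controls.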

Measured: growth inhibition

O=c1[nH]c(-c2ccc(Cl)cc2)cs1
inactive: [1] -1.25% | [2] -14.8% | [3] -7% | [4] -5.65% | [5] -19.9% | [6] -16.1%

O=C(CCc1ccc(O)c(O)c1)OCCc1ccccc1
active: [1] 89.2% | [2] 89.8% | [3] 90.9% | [4] 88% | [5] 87.5% | [6] 89.2%

O=C1N(c2ccccc2)C(=O)C2(SC=NN2Cc2ccccc2)N1c1ccccc1 (centres undefined)
inactive: [1] -7% | [2] 2% | [3] -18.6% | [4] 8.2% | [5] 11.8% | [6] 10.7%

Nc1nc(N)c(-c2ccccc2)c(C(=O)Nc2ccc(Cl)c(Cl)c2)n1
inactive: [1] -27.9% | [2] -34.4% | [3] 4.1% | [4] 5.6% | [5] -23.1% | [6] -16.4%

COc1ccc(CSC(=S)Nc2ccc(F)c(C)c2)cc1
inactive: [1] 20.8% | [2] 14.4% | [3] 17.1% | [4] 28.1% | [5] 5.1% | [6] 10.6%

COC(=O)C(=O)[C@@H](O)[C@H](O)[C@@H](O)CO
inactive: [1] 29.8% | [2] 23.7% | [3] 25% | [4] 13.1% | [5] 25.7% | [6] 23.6%

CC1CCCc2c(CC3CC(=O)NC(=O)C3)nc(N)nc21 (centres undefined)
inactive: [1] 6.75% | [2] 5.25% | [3] -18.8% | [4] -7.85% | [5] -4.7% | [6] -23.4%

O=NSC(c1ccccc1)(c1ccccc1)c1ccccc1
inactive: [1] 1.65% | [2] -24.2% | [3] 1.6% | [4] -28.1% | [5] -9.25% | [6] 0%

COc1cc2c(cc1OC)C(=O)/C(=C/c1ccc(N(C)C)cc1)CC2
inactive: [1] -39.5% | [2] -58% | [3] -28.9% | [4] -63.7% | [5] -7.2% | [6] -39.8%

O=C(O)C1Cc2nc[nH]c2CN1CO (centres undefined)
inactive: [1] 6.1% | [2] -8.8% | [3] -19.8% | [4] 3.95% | [5] 23.7% | [6] 8%

COC(=O)C1=COC(OC2OC(CO)C(O)C(O)C2O)C2C(C)CC(=O)C12 (centres undefined)
inactive: [1] -39.2% | [2] -39% | [3] -22.4% | [4] 20.6% | [5] -29.9% | [6] -20.4%

Cc1nc([N+](=O)[O-])cn1CC(Cl)Cn1cc([N+](=O)[O-])nc1C
inactive: [1] -4.65% | [2] -12.4% | [3] -18.7% | [4] 9.7% | [5] -25.1% | [6] 14.2%

Cc1cc(NC(=O)NC(=O)c2ccccc2NC(=O)CN(C)C)ccc1Oc1ncc(Br)cn1
inactive: [1] -10.3% | [2] -28.9% | [3] 0.5% | [4] -6.2% | [5] -21% | [6] -26.7%

CC1=NN(C(=O)CC(=O)N(C(=O)c2ccccc2Cl)c2ccc(C)cc2)C(=O)C1N=Nc1ccc([N+](=O)[O-])cc1 (centres undefined)
inactive: [1] 46.2% | [2] 29.9% | [3] 47.5% | [4] 27.3% | [5] 54.1% | [6] 46.1%

O=C(C(=Cn1c(=O)cc[nH]c1=S)C(=O)c1ccccc1)c1ccccc1
inactive: [1] -14.7% | [2] -19.4% | [3] -27.6% | [4] 2.95% | [5] -15.6% | [6] -9.7%

CCOC(=O)c1ccccc1Nc1c(C(=O)OCC)cnc2cc3c(cc12)OCO3
inactive: [1] -13.8% | [2] 3.95% | [3] -9.85% | [4] 2.85% | [5] -0.25% | [6] -7.8%

CC(N)C(=O)NC(C(=O)O)C(C)C (centres undefined)
inactive: [1] -2.4% | [2] -2.55% | [3] -16.1% | [4] -14.7% | [5] 0.3% | [6] -23.4%

CC(=O)CCCCCCCCCCCCCC(C)=O
inactive: [1] -18.1% | [2] -5.1% | [3] -21.1% | [4] -10.8% | [5] 6.25% | [6] -6%

O=C(NCCCBr)Nc1cccc2c1CCCC2
inactive: [1] -7.45% | [2] 5.9% | [3] 2.5% | [4] -31.5% | [5] -20.9% | [6] -21.1%

COC(=O)C(C)CC(C)C(=O)OC (centres undefined)
inactive: [1] 19.6% | [2] -15.8% | [3] 17.6% | [4] 12.7% | [5] -2.95% | [6] 16.4%

O=[N+]([O-])CC1CCCCC1
inactive: [1] -2.7% | [2] -19.9% | [3] 6.85% | [4] 14.3% | [5] -1.3% | [6] 19.1%

Cn1c(=O)c2c(ncn2-c2ccc(N)cn2)n(C)c1=O
inactive: [1] -7.1% | [2] -4.55% | [3] -7.15% | [4] 9.45% | [5] 11.2% | [6] 4.1%

CCN(CC)CCn1c(C(C)(C)C)nc2ccccc21
inactive: [1] -9.15% | [2] -20.8% | [3] -24.1% | [4] -6.25% | [5] -15.8% | [6] -10.9%

Cc1ccc(S(=O)(=O)/C=C/c2ccccc2)cc1
inactive: [1] 8.15% | [2] 6.2% | [3] 1.8% | [4] -10.3% | [5] -2.45% | [6] -10.2%

CCOc1cc2c(cc1C(C)c1ccc(OCc3ccccc3)c(OC)c1)OCO2 (centres undefined)
inactive: [1] 18.8% | [2] -6.7% | [3] -5.35% | [4] 11.7% | [5] -2.05% | [6] 1.75%

Cc1ccc(N=NC2=C3Sc4ccccc4N=C2N(c2ccc(Br)cc2)C(=S)N3c2ccc(Cl)cc2)cc1
inactive: [1] -8.6% | [2] -3.35% | [3] -21.4% | [4] 18.9% | [5] -3.4% | [6] 1.05%

CC(C)CCNc1ncnc2[nH]ncc12
inactive: [1] -16.5% | [2] -31.7% | [3] -26.2% | [4] -35.1% | [5] -13.8% | [6] -18.4%

O1[SiH]2[SiH]3O[SiH]3[SiH]3O[SiH]3[SiH]12 (centres undefined)
inactive: [1] -16.8% | [2] -11.7% | [3] -8.2% | [4] -16.6% | [5] -4.35% | [6] -26.6%

CC1=C(C)CC2C(=O)C=CC(=O)C2C1 (centres undefined)
inactive: [1] 8.9% | [2] 1.4% | [3] -10.7% | [4] 4.65% | [5] 2.25% | [6] -6.9%

O=c1c2cccnc2cc(-c2ccccc2)n1CCO
inactive: [1] -27.5% | [2] -12.3% | [3] -16.2% | [4] 4.55% | [5] 3.3% | [6] -4.15%

Cc1c(-c2ccccc2)c(=O)oc2cc(O)ccc12
inactive: [1] -12.4% | [2] 13% | [3] 9.3% | [4] -49.2% | [5] 17.5% | [6] 11.2%

Cc1ccc(C(=S)NC(=O)Nc2ccccc2)cc1
inactive: [1] -7.1% | [2] 9.45% | [3] -17.8% | [4] -20.9% | [5] 45.8% | [6] 1.45%

O=C(N=Nc1c(O)[nH]c2ccc(Br)cc12)c1ccncc1
inactive: [1] -1.75% | [2] 2.8% | [3] 9.6% | [4] 3.2% | [5] 8.25% | [6] -10.1%

Nc1ncnc2c1[nH]c(=S)n2C1OC(CO)C(O)C1O (centres undefined)
inactive: [1] 14.4% | [2] 6.3% | [3] 3.1% | [4] -12.1% | [5] 4% | [6] 0.15%

COc1ccccc1NC(=O)CC(=O)N1N=C(N2c3ccccc3Sc3ccccc32)CC1c1ccccc1 (centres undefined)
inactive: [1] 2.55% | [2] 3.2% | [3] -2.15% | [4] 22.7% | [5] 12.4% | [6] -66.5%

C1=C(c2ccccc2)C(OC2Oc3ccccc3C=C2c2ccccc2)Oc2ccccc21 (centres undefined)
inactive: [1] 23.1% | [2] -2.15% | [3] 6.35% | [4] 11.9% | [5] 22.2% | [6] -3.65%

C=C1CCCCCCCCCCC1S(=O)c1ccccc1 (centres undefined)
inactive: [1] 14.5% | [2] 14.3% | [3] 4.15% | [4] -6.6% | [5] -5.4% | [6] 31.5%

Cc1ccc(N(C)C)cc1
inactive: [1] -25.3% | [2] -15.1% | [3] 10.8% | [4] -18.4% | [5] -0.45% | [6] 6.4%

C[CH2][GeH][CH2]C.C[CH2][Ge]([CH2]C)[CH2]C
inactive: [3] 60.8%
active: [1] 95.2% | [2] 97% | [4] 96.5% | [5] 96% | [6] 94.8%

From PubChem BioAssay (NCI)
